An excerpt weighted towards active compounds, which were near 13% of everything screened.
HCV inh: qHTS Assay for Inhibitors of Hepatitis C Virus (HCV); Huh7.5.1 HCVcc-Cre infection, luciferase reporter, 44 h; Potency, µM (highest dose often 41.8 µM), for inactives: top-dose activity change, negative = inhibition, actives largely listed as inhibitors; 340,000 compounds, 3.4% hits; also: potency is read from the fitted curve at half-maximal effect
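Cells seeded at 1,000/well and cultured 4 h, then compounds added followed by HCVcc-Cre virus (~0.5 moi). After 44 h further culture, luciferase substrate was added, plates held 15 min at room temperature, and luminescence read for 15 sec.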
HCMV antiviral: qHTS Assay for inhibitors of the human cytomegalovirus (HCMV); AID 1259415, 2018; 410,000 compounds, 4.5% hits; HFF cells, HCMV-luciferase reporter, 72 h; stronger effect = lower value; activity change, negative = inhibition, % at 57.5 µM; in the data active = activity change below about -60%; inconclusive = no clear call, values can overlap the other calls; inactive = above about -39%
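Inhibition of viral replication was scored as loss of reporter luminescence in HFFs infected with HCMV-luciferase (MOI 1 PFU/cell) for 72 h; compounds tested at 2 doses, normalized to buffer and Salinomycin controls.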
Pf growth 48h: Primary qHTS for delayed death inhibitors of the malarial parasite plastid, 48 hour incubation. P. falciparum luciferase growth in erythrocytes, 48 h. Potency, µM (top dose mostly 28.7 µM), for inactives: top-dose activity change, negative = inhibition, actives largely listed as inhibitors. 310,000 compounds, 5.9% hits; also: potency is read from the fitted curve at half-maximal effect
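Luciferase-expressing parasites in RBCs, 2% Hct / 0.1% parasitemia final; RPMI 1640 + 0.5% Albumax; 37 C, 5% CO2, one generation; luminescence read-out, lower signal = inhibition.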
Pf growth 96h: Primary qHTS for delayed death inhibitors of the malarial parasite plastid, 96 hour incubation | 320,000 compounds, 6.9% hits | AID 504834, 2011 | Potency, µM (highest dose often 28.7 µM), for the others: at the top dose activity change, negative = inhibition, usual class: inhibitors | P. falciparum luciferase reporter growth, 96 h; also: potency is read from the fitted curve at half-maximal effect
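P. falciparum expressing integrated firefly luciferase grown in erythrocytes (2% hematocrit, 0.05% parasitemia final) with compounds for 96 hours at 37 C, 5% CO2. Growth inhibition read as loss of luminescence after adding luciferase detection reagent.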
* = called active by the depositor; ? = inconclusive; . = no result shown; [ ] = remark or other dose. Unless noted, calls follow the shape of the dose curve; as a rule, active = well fitted inhibition curve with a large enough effect; inconclusive = small, poorly fitted or top-dose-only effect, or another doubt; inactive = no such curve, though single readings can be large or run the other way. % is scaled to controls: 0 for no effect and ±100 for the full control effect.

SMILES	HCV inh	HCMV antiviral	Pf growth 48h	Pf growth 96h
Cc1ccc(-c2nnc(Nc3ccccc3)c3ccccc23)cc1S(=O)(=O)NCc1nc2ccccc2[nH]1	.	-32	.	.
CCN(CC)c1ccc(C=Nc2ccccc2C)c(O)c1	-16%	11	-7%	-6%
Cc1cc(C)cc(-n2c(SCC(=O)N3CCOCC3)nc3c([nH]c4ccccc43)c2=O)c1	.	15	.	.
CNS(=O)(=O)c1cn(CC(=O)N2CCN(c3ccc(Cl)cc3)CC2)cc1S(=O)(=O)NC	.	0	.	.
COc1ccc(Cl)cc1NC(=O)c1cccc(S(=O)(=O)Nc2c(C)n(C)n(-c3ccccc3)c2=O)c1	?	0	.	.
Cc1cccc(CNC(=O)CN2C(=O)CCn3nc(-c4cn(C)c5ccccc45)cc32)c1	.	22	.	.
O=C(COc1ccccc1Cl)N(Cc1ccco1)Cc1ccco1	.	43	.	.
COc1ccccc1Cc1nc2ccccc2nc1SCC(=O)Nc1cc(Cl)ccc1OC	.	-13	.	.
CCC(=O)N(C1=C(NC(C)C)C(=O)c2ccccc2C1=O)C(C)C	15%	?	0.13µM*	0.066µM*
Cc1cc(Br)c(NC(=O)CCl)c(Br)c1	-15%	-66*	-40%	?
Oc1cccc(Nc2nc(NCC3CCCO3)c3ccccc3n2)c1 (configuration not stated)	?	.	0.37µM*	-18%
O=C(Oc1ccc(C(=S)N2CCCCC2)cc1)c1ccccc1	19%	-13	7%	?
c1ccc(-c2n[nH]c3c2CCC3)cc1	13µM*	-16	-3%	45%
COc1ccc(C(=O)Oc2c(CN3CCOCC3)cc(Cl)c3cccnc23)cc1OC	17%	-22	.	.
COc1ccc(C(=O)C2CCCN(Cc3cc(Cl)ccc3O)C2)c(OC)c1 (configuration not stated)	11µM*	-26	?	16%
CC1Oc2ccccc2N(CC(=O)NCc2ccc3c(c2)OCO3)C1=O (configuration not stated)	16%	15	35%	12µM*
c1ccc(-c2nc(NCC3CCCO3)c3ccccc3n2)nc1 (configuration not stated)	?	-97*	?	-3%
Cc1nnc(SCc2nc(-c3ccc(Cl)cc3)no2)n1-c1ccc(F)cc1	.	-36	.	.
O=C(NCc1ccc(Cl)cc1)C(=O)Nc1cccc(Br)c1	.	1	.	.
O=C(O)CCn1c(C2CCCCC2)nc2ccccc21	10%	40	1%	.
Cc1ccc(O)c(C2=NNC(O)(C(F)(F)F)C2)c1 (configuration not stated)	11µM*	-30	13µM*	.
Cc1cccn2c(=O)c3cc(C(=O)NC4CCCCC4)c(=N)n(CCN4CCOCC4)c3nc12	2%	-24	?	?
O=C(C[C@@H]1C/C=C/CC[C@H](Cc2ccc(F)cc2)C(=O)OCCNC1=O)N[C@H](CO)Cc1ccccc1	10µM*	-17	.	.
O=C(Nc1cc(F)ccc1F)N1CCC(CN2CCCC2)CC1	.	7	.	.
O=C(CCl)NCCNC(=O)c1cc(OCC(F)(F)F)ccc1OCC(F)(F)F	22µM*	-78*	?	?
SMILES	HCV inh	HCMV antiviral	Pf growth 48h	Pf growth 96h
CS(=O)(=O)N(CC(=O)N1CCCC1)c1ccc(Cl)cc1Cl	2.8µM*	-28	33%	0%
Cc1ccc(NC(=O)C2CCCN2C(=O)OCc2ccccc2)c(O)c1 (configuration not stated)	-7%	0	?	5.2µM*
COc1ccccc1NC(=O)Cn1c(=O)n(Cc2ccccc2)c(=O)c2c1c1cc(C)ccc1n2C	.	25	.	.
COCCn1nnnc1C(c1ccccc1)N1CCN(c2ccccc2)CC1 (configuration not stated)	-23%	-19	-27%	?
CC(C)(C)c1ccc(-n2ncc3c2CCCC3NC(=O)C2=NNC(=O)CC2)cc1 (configuration not stated)	?	-81*	5%	-6%
COc1cccc(Nc2nc(C(N)Cc3ccc(C(F)(F)F)cc3)cs2)n1 (configuration not stated)	.	-90*	.	.
CC(C)Cn1c(CNC(=O)c2ccccc2)nc2ccccc21	0%	-35	16%	53%
O=C(NC1CCCC1)c1ccc(Cl)s1	-4%	-77*	?	4%
CCN(CC)c1ccc(/C=C/c2cc(-c3ccccc3)c3ccccc3n2)cc1	14µM*	-38	?	12µM*
Cc1ccc(C2(c3noc(CN(C)CCCN4CCOCC4)n3)CCCC2)cc1	.	?	-9%	8.3µM*
COc1ccc(Cn2c(C(=O)O)c(CNCC(C)c3ccccc3)c3ccc(OC)cc32)cc1 (configuration not stated)	.	-21	.	.
Cc1cccc(CCNc2ncnc3onc(-c4ccc(Cl)cc4)c23)c1	.	-36	.	.
COc1ccc(CN2CCC(C(=O)c3cccc(Cl)c3)CC2)cc1	-9%	-8	?	2%
CCOc1ccc(N(CC(=O)Nc2c(C)n(C)n(-c3ccccc3)c2=O)S(=O)(=O)c2ccc(F)cc2)cc1	.	-66*	-2%	?
COC(=O)c1c(C)oc2ccc(N(C(=O)c3ccncc3)S(=O)(=O)c3ccccc3)cc12	?	-18	15%	48%
Cc1ccccc1NC(=S)N=Nc1c(O)n(C)c2ccc(S(=O)(=O)N3CCOCC3)cc12	?	?	3.3µM*	8%
COc1ccc(C(=O)C2CCCN(Cc3sc(N4CCCC4)nc3Cl)C2)c(OC)c1 (configuration not stated)	?	-72*	?	?
COc1ccc(C(c2nnnn2CC2CCCO2)N2CCN(c3ccc(F)cc3)CC2)cc1 (configuration not stated)	2%	-23	?	8.3µM*
Cc1cccc(C)c1NC(=S)N=Nc1c(O)n(C)c2ccc(S(=O)(=O)N3CCOCC3)cc12	?	-29	?	?
Cc1cc(C)cc(NC(=S)N=Nc2c(O)n(C)c3ccc(S(=O)(=O)N4CCOCC4)cc23)c1	?	?	2.1µM*	?
CN(Cc1ccc(OC(F)F)cc1)C(=O)c1ccccc1Sc1ccccc1C#N	?	-69*	.	.
COc1ccc(S(=O)(=O)Nc2cc(C(=O)NCCC(C)C)ccc2N2CCOCC2)cc1	-2%	90	8.3µM*	?
CCCCNC(=S)NNC(=O)CCn1nc(C)c(Br)c1C	17%	-106*	?	?
CC(=O)N1CCc2cc(CNC(=O)Nc3ccccc3C(F)(F)F)ccc21	.	10	.	.
Cn1nnnc1P(=O)(c1ccccc1)c1ccccc1	6%	12	-13%	10µM*
CCC(C(=O)Nc1ccccc1OC)n1c(C(=O)OC)cc2ccsc21 (configuration not stated)	?	27	12µM*	?

Assay outcomes as filed in PubChem BioAssay.
